The panel holds about 83,000 compounds, 20% with a hit somewhere; the sample as a whole holds those more often.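 The test compound was applied at a single concentration to cells in 96-well plates for 48 hours, and percent growth was recorded.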 Unmarked numbers belong to inactive results. The source made the active and inactive calls. How the source made its calls: active means growth percent below 10; inactive means the rest.

These results are taken from PubChem BioAssay (NCI).

For the test, the system named is M14 melanoma. Description: NCI-60 one-dose screen, 48 h (100 = growth as untreated, 0 = no growth, -100 = all killed). The settings on record: 10 µM unless noted.
For `O=C(/C=C/c1ccc(Cl)cc1)c1ccc(NC(=O)N2CCN(c3cc4c(cc3F)c(=O)c(C(=O)O)cn4C3CC3)CC2)cc1`, the growth is 104%. The result for `O=C(/C=C(/C=C/c1csc2ccccc12)OB(F)F)/C=C/c1csc2ccccc12` reads 8.88% (active); that for `CN1CCN(C(=O)[C@]23CCC(C)(C)C[C@H]2C2=CC[C@@H]4[C@@]5(C)C/C(=C/c6cccnc6)C(=O)C(C)(C)[C@@H]5CC[C@@]4(C)[C@]2(C)CC3)CC1`, 57.5%. Regarding `CC1=CCC(OC(=O)C(C)(O)CCC(O)(C(=O)OC2(C)C=CC(O)(C(C)C)CC2)C(C)C)(C(C)C)CC1` (configuration not stated), the growth was 102%.

Turning to `NC1=NN=C(N)C1=Cc1cc2ccccc2n2nnnc12`, the growth was 111%. For `COc1ccc(NC(N)=NCCCOc2ccc(F)cc2)cc1` the value was 69.1%. For `O=C1c2ccc3c4c(ccc(c24)C(=O)N1CCCNCc1ccccc1)C(=O)N(CCCNCc1ccccc1)C3=O` the value was -76% (active); for `O=C(NCCNc1nccc(-c2c(-c3cccc(F)c3)nc3sccn23)n1)c1ccc(Cl)cc1`, 38.8%; for `C=C1C(=O)O[C@H]2[C@H]1CC/C(COC(=O)NCCc1c[nH]c3ccc(OC)cc13)=C\CC[C@@]1(C)O[C@@H]21`, 14.1%.

Consider `COc1cc(CC(=O)c2ccc(O)c(OC)c2)ccc1O`, for which the growth is 102%.

As to `CCN(CC)c1ccc(/C=N/NC(=O)CSc2nc3ccccc3c(=O)n2CCc2ccc(S(N)(=O)=O)cc2)c(O)c1`, the growth is 31.1%. As for `Cc1ccc(-n2c3c(c(-c4ccccc4)c2-c2ccccc2)C2=NCCN2C=N3)cc1`, the growth was 95.7%.
